Screens as filed in PubChem BioAssay.
This is a sample that favours compounds with a hit; in the whole collection about 3.3% have one here.
PLK1 inh – blocks human PLK1 kinase activity. P53350. recombinant PLK1 kinase, TR-FRET peptide phosphorylation. inhibition, % at 10 µM. 97,000 tested, 0.53% active;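 active = inhibition of 50% or more in the single-concentration screen; inactive = inhibition below 50%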
PLK1 PBD inh – Plk1 (human) PBD binding inhibition; Plk1 PBD phosphopeptide binding, fluorescence polarization; inhibition, %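 (tested at about 20 µM)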; 97,000 tested, 0.13% active; AID 693; in the data active = inhibition above about 34%, passing the limit was not always enough
Smad3 inh – Smad3 (human) transcription factor binding inhibition; P84022; TR-FRET Smad3/Dy647-FoxH1 peptide binding, europium anti-His; inhibition, % at 25 µM; 88,000 tested, 0.29% active;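 active = compounds that reduce the energy-transfer binding signal between the protein and its labelled peptide by more than half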
ERa coact pot – ER-alpha (human) coactivator binding potentiation. TR-FRET ERalpha-LBD/SRC-Cy5 coactivator binding, 2 h; 100 = basal binding, no effect. coactivator binding (% of control), % at 25.6 µM. 86,000 tested, 1.3% active; in the data active = activity above about 200%;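 note: binding measured in presence of low estradiol as agonist stimulus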
ERb SRC1 inh – ER-beta (human) coactivator binding inhibition. AID 633. 86,000 tested, 1.3% active. inhibition, % at 25.6 µM. TR-FRET ER-beta LBD / SRC1-Cy5 peptide binding; receptor agonist-loaded with 1 µM estradiol. Q92731;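 active = compounds whose percent inhibition of the receptor-coactivator binding signal exceeds about 50% in the single-dose screen, limit read from the data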
Target sequence (Q92731 whole entry, looked up, the tested form may be a part): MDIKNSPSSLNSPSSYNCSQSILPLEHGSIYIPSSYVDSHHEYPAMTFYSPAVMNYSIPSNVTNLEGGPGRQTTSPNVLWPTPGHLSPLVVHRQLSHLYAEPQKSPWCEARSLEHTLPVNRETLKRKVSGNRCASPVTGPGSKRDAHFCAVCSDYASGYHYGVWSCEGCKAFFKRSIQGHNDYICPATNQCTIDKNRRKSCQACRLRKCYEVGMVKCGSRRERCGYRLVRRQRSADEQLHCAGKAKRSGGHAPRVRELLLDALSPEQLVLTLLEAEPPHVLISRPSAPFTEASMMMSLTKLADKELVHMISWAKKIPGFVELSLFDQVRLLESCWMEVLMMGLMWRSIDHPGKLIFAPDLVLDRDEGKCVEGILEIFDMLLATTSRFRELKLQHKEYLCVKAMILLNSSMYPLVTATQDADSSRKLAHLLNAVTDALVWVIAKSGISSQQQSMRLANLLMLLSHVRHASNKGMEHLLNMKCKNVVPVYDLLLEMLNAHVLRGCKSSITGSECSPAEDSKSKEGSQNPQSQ
ERa coact inh – ER-alpha (human) coactivator binding inhibition; inhibition, % at 25.6 µM; AID 629; P03372; 86,000 tested, 1.7% active; TR-FRET ER-alpha LBD / SRC-1 peptide, estradiol-bound; in the data active = inhibition above about 50%
Each line names hits and unclear results; the compound was inactive in the other large screens; [ ] = dose if it differs, or a comment.

O=C(CSc1nnc(-c2cccc(Cl)c2)o1)Nc1ccc2c(c1)OCCO2	ERa coact inh 54[fluorescence artefact?]
O=C(Nc1ccc(O)cc1C(=O)O)c1ccc2c(c1)C(=O)N(Cc1ccco1)C2=O	ERb SRC1 inh 54
COc1ccc2cc3cc(C(=O)Nc4ccc5c(c4)OCCO5)oc3nc2c1	ERa coact pot 209, ERa coact inh 71[fluorescence artefact?]
CSc1ncnc2c1ncn2CC(=O)[C@@H]1CC[C@@H]2[C@H]3CCC4=CC(=O)CC[C@@]4(C)[C@@H]3CC[C@]21C	none (no result: PLK1 inh, PLK1 PBD inh, ERa coact pot, ERb SRC1 inh, ERa coact inh)
Cc1occc1C(=O)Nc1cccc2ccccc12	none
COc1ccc(-c2csc(NC(=O)c3cc(C)on3)c2C#N)cc1OC	ERa coact pot 264
CCCc1nc2n[nH]c(N)c2c2c1CCC2	none (no result: PLK1 inh, PLK1 PBD inh)
Cc1ccc(-c2nn3c(C)nnc3s2)cc1NC(=O)c1ccc(-c2cccc(Cl)c2)o1	ERa coact inh 66.2
COc1ccc(C2=NO[C@@H]3C(=O)N(c4c(C)cccc4C)C(=O)[C@H]23)cc1OC	none
CC(C)CC(=O)Nc1ccc2oc(-c3cccnc3)nc2c1	none
CCCC(=O)Nc1ccc(-c2nc3cc(C)c(C)cc3o2)cc1	ERa coact inh 69.3[fluorescence artefact?]
Oc1cccc2ccc(SSc3ccc4cccc(O)c4n3)nc12	Smad3 inh 60 (no result: PLK1 inh, PLK1 PBD inh, ERa coact pot, ERb SRC1 inh, ERa coact inh)
CCCOCC1CC2(SC(=Nc3ccc(C)cc3)NC2=O)C(=O)O1 (stereo not given)	ERb SRC1 inh 69[fluorescence artefact?]
Cc1sc2nc(CN(C(=O)NC3CCCCC3)C3CCCC3)[nH]c(=O)c2c1C	none
O=C(Nc1ccc2oc(-c3cccnc3)nc2c1)c1ccc(Br)o1	ERa coact pot 206[fluorescence artefact?], ERa coact inh 69[fluorescence artefact?]
COC(=O)c1sccc1NC(=O)Cn1nnc(-c2ccc(C)cc2)n1	ERa coact pot 212
COc1ccc2oc(=O)c(-c3nnc(NCc4ccco4)s3)cc2c1	ERb SRC1 inh 57[fluorescence artefact?]
O=C(O)Cc1ccc(NC(=O)C2CC=CCC2C(=O)O)cc1 (stereo not given)	ERa coact pot 234
CC(=O)C1=C(C)NC(SCC(=O)c2ccc(C)cc2)=C(C#N)C1c1ccco1 (stereo not given)	none
CCOC(=O)c1sc(Nc2ccccc2)nc1C	none
COc1ccc(-c2nc(N)c3ncn([C@H]4O[C@H](CO)[C@@H](O)[C@@H]4O)c3n2)cc1	none (no result: PLK1 inh, PLK1 PBD inh, ERa coact pot, ERb SRC1 inh, ERa coact inh)
COc1cc(C)ccc1NC(=O)c1ccc(S(=O)(=O)N2CCOCC2)cc1	none
Cc1ccc(-c2nc3ncccc3o2)cc1NC(=O)Cc1ccc(Cl)cc1	ERa coact inh 52[fluorescence artefact?]
COc1ccc(-c2ccc(-c3nnc(-c4ccncc4)o3)cc2)cc1	ERa coact inh 56[fluorescence artefact?] (no result: PLK1 inh, PLK1 PBD inh)
CCCCCNc1c(C(=O)OCC)c(=O)[nH]c2ccccc12	none (no result: PLK1 inh, PLK1 PBD inh)
CC(C)Cn1c(N)c(C(=O)CSc2nnnn2-c2ccc(Cl)cc2)c(=O)n(C)c1=O	ERa coact pot 326.9 (no result: PLK1 inh, PLK1 PBD inh)
COc1ccc(-c2cc3nc(C)cc(N4CC(C)CC(C)C4)n3n2)cc1 (stereo not given)	none
Cc1occc1C(=O)Nc1ccccc1NC(=O)c1ccoc1C	ERb SRC1 inh 54.8, ERa coact inh 57.8
O=C1CN(C(=O)CN2CCCC2)C(c2ccccc2)c2cc(Br)ccc2N1 (stereo not given)	none
COc1ccc2cc3cc(C(=O)Nc4cc(OC)c(OC)c(OC)c4)oc3nc2c1	none
NC(=O)CS(=O)C[C@H](N)C(=O)O (stereo not given in full)	none (no result: PLK1 inh, PLK1 PBD inh, ERa coact pot, ERb SRC1 inh, ERa coact inh)
Cc1ccc(S(=O)(=O)N[C@H](CN)C(=O)O)cc1	none (no result: PLK1 inh, PLK1 PBD inh, ERa coact pot, ERb SRC1 inh, ERa coact inh)
CN1CCN(C2=C(Cl)C(=O)N(C3CCCCC3)C2=O)CC1	none
CC(=O)Nc1coc2ccc(Br)cc12	none
NC(=O)SC/C(=N\S(=O)(=O)c1ccccc1)Nc1ccccc1	ERb SRC1 inh 97.5[fluorescence artefact?]
Cn1c(=O)c2c(nc(NCCNc3nc4c(c(=O)n(C)c(=O)n4C)n3C)n2C)n(C)c1=O	none (no result: PLK1 inh, PLK1 PBD inh, ERa coact pot, ERb SRC1 inh, ERa coact inh)
CC(C)Cn1c(N)c(C(=O)CSc2nnnn2C)c(=O)n(C)c1=O	none
COc1cccc(C2C(C(C)=O)=C(O)C(=O)N2Cc2ccco2)c1 (stereo not given)	ERa coact inh 58[fluorescence artefact?]
CCc1nc(SCC(=O)N2CCCc3ccccc32)c2oc3ccccc3c2n1	none
Cc1nc(SCC(=O)NCc2ccccc2)c2oc3ccccc3c2n1	ERa coact pot active[fluorescence artefact?]
Cc1ccc(C2=Nc3ccccc3S[C@@H](c3cccc([N+](=O)[O-])c3)C2)cc1	none (no result: PLK1 inh, PLK1 PBD inh, ERa coact pot, ERb SRC1 inh, ERa coact inh)
CC(C)(C)NC(=O)C1CCCN(S(=O)(=O)c2cccc3cccnc23)C1 (stereo not given)	PLK1 inh 62
O=C(Cc1ccccc1)Nc1c2c(nn1-c1cccc(Cl)c1)CS(=O)(=O)C2	PLK1 inh 66
OCCN[C@@H]1c2cc(Cl)ccc2-c2c(Cl)cc(Cl)cc21	none (no result: PLK1 inh, PLK1 PBD inh, ERa coact pot, ERb SRC1 inh, ERa coact inh)
COC(=O)c1ccc(NC(=O)CN2C(=O)CSC2=O)cc1	ERa coact pot 319[fluorescence artefact?]
